# Laboratory results from PubChem BioAssay AID602197 (NMMLSC, 2012).
# The list shows a part of the results. A number with no mark means an inactive call. The source made the active and inactive calls. Rule as the data show it: active = response above about 24%; inactive = the rest.
# Experiment: V-ATPase regulators in yeast, one dose – S. cerevisiae, pH-sensitive GFP, second cherry-pick, confirmation (AID 602197);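 also: plate controls were vehicle wells for no effect and positive control wells for full effect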
# Settings: S. cerevisiae pHLuorin cytosolic pH, V-ATPase proton transport; at 10 µM; stronger effect = higher value
row,Compound,response
1,CCC(=O)c1ccc(OCC(=O)Nc2ccc(N3CCCCC3)cc2)cc1,-1.55%
2,CC(=O)N1CCC(N(C(=O)Nc2ccc(Cl)cc2)C(C)C)CC1,2.59%
3,O=C1c2ccccc2C(=O)N1CCCCCCN1C(=O)c2ccccc2C1=O,2.04%
4,COc1ccc(N2CCN(C(=O)/C(C#N)=C/c3ccccc3)CC2)cc1,-3.48%
5,COc1cc2c(cc1/C=C1/NC(=O)N(c3ccccc3)C1=O)OCO2,-0.72%
6,O=C(O/N=C(/c1ccccc1)c1ccncc1)c1ccccc1[N+](=O)[O-],4.81%
7,Cc1cc(CO)nn1-c1ccc([N+](=O)[O-])cc1,2.63%
8,O=C1Oc2ccccc2C(=O)/C1=C/c1ccccc1O,91.4% (active)
9,COc1cccc(OC)c1C(=O)OCC(=O)/C(C#N)=C(\C)N,-0.01%
10,Cc1ccc(C(=O)Nc2nc3ccc(Cl)cc3s2)o1,-0.02%
11,O=S1(=O)C=C(SCCN2CCCC2)c2ccccc21,-0.88%
12,COC(=O)c1c(-c2ccc(C)cc2)csc1N,0.92%
13,CCOC(=O)CNC(=O)CSc1nnc(COc2ccc(Cl)cc2)n1CC,-1.08%
14,CCCc1cc(=O)[nH]c(SCc2ccc(C#N)cc2)n1,1.04%
15,Cc1occc1C(=O)Nc1nnc(C2CCCCC2)s1,3.1%
16,C/C=C/C(=O)OCc1csc(CC(=O)Nc2ccccc2C)n1,-3.22%
17,O=C(COc1cc2oc(=O)c3c(c2cc1Cl)CCC3)NCCCN1CCOCC1,2.9%
18,COc1ccccc1CNC(=O)COC(=O)c1sc(C)nc1C,1.62%
19,O=C(NC1CCN(Cc2ccccc2)CC1)c1cc(Br)c(Br)[nH]1,2.14%
20,CCOC(=O)Cn1c(-c2cccnc2Cl)nc2ccccc21,1.29%
21,Cc1ccc2nc(-c3ccncc3)cc(C(=O)Nc3ccc(OC(F)F)cc3)c2c1,2.3%
22,CCCc1nnc(NC(=O)c2cc(OC)cc(OC)c2)s1,-0.87%
23,CNC(=O)c1csc(Cc2c(Cl)sc3ccc(Cl)cc23)n1,2.33%
